# Sampled rows, rich in hits. Any-hit rate of the full collection: about 3.4%.
# Shn3 inh set2 – reduction of Shn3 3'UTR firefly luciferase signal, primary screen, Schnurri-3 inhibitor project, cell-based, Clone20 osteoblasts, set 2; Clone20 osteoblast Shn3 3'UTR firefly luciferase, 24 h; inhibition, % at 12.5 µM; actives 0.52% (n = 360,000);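 active means mean inhibition of at least 75% with every replicate also reaching 75%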
# TRPM1 prom inh – inhibitors of MITF-dependent TRPM1 promoter reporter, primary screen, cell-based, SK-MEL-5, single point, luciferase | actives 0.83% (n = 330,000) | SK-MEL-5 TRPM1 promoter luciferase, 24 h | AID 488899, 2010 | inhibition, % at 12.5 µM;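 active means mean inhibition across replicates of 60% or more, whatever share of single replicates reaches that level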
# HIF-2a block – HIF-2a reporter inhibitors, primary screen, luminescence, 786-0 RCC cells | 786-0 RCC cells HIF-2a reporter, luciferase luminescence, overnight | inhibition, % at 18.8 µM | actives 0.72% (n = 360,000);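 active means inhibition of the luminescence signal of 40% or more relative to plate controls, in a single-dose primary screen at 18.75 µM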
# TWEAK-Fn14 inh – inhibitors of TWEAK-Fn14 signaling, primary screen, luciferase reporter cells, uHTS | inhibition, % at 10 µM | actives 2% (n = 360,000) | TWEAK-stimulated Fn14 reporter cells, luciferase luminescence, 8 h | AID 1159606, 2016; in the data active means inhibition above about 50%
# EBV LMP1 NFkB – EBV LMP1-driven NF-kappaB luciferase reporter inhibitors, primary screen, cell-based, luminescence, single point | LMP1-induced NF-kappaB luciferase reporter cells | inhibition, % at 12.5 µM | actives 0.69% (n = 350,000); in the data active means inhibition above about 41%
# TROY NFkB inh – inhibitors of TROY-driven NF-kB signaling, primary screen, Q293 LMP1-TROYcd cells, NF-kB luciferase, uHTS | inhibition, % at 10 µM | actives 0.98% (n = 360,000) | Q293 LMP1-TROYcd NF-kB luciferase reporter, 4 h;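 active means compounds whose plate-normalised and pattern-corrected inhibition of the luciferase reporter signal at the single screening dose is 50% or more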
# Numbers stand for hits; – = inactive; ? = inconclusive; · = not tested or not shown.
SMILES,Shn3 inh set2,TRPM1 prom inh,HIF-2a block,TWEAK-Fn14 inh,EBV LMP1 NFkB,TROY NFkB inh
Cc1cc(C)c(N=Cc2c(O)c3ccccc3oc2=O)c(C)c1,–,–,–,–,–,–
OCCNc1c2ccccc2nc2c(F)c(F)c(F)c(F)c12,–,81,97,–,–,–
COc1ccc(OC)c(NC(=O)COC(=O)CN2C(=O)NC3(CCCC3)C2=O)c1,–,–,–,–,–,–
COc1ccc(NC(C)=O)cc1S(=O)(=O)Nc1ccc2c(c1)OCCO2,–,–,–,56.6,–,53.4
CCc1[nH]nc(C(=O)NC2CCCN(Cc3ccccc3F)C2)c1C (stereo unspecified),–,–,–,–,–,–
CCCn1nc(C(=O)Nc2ccc3nc(N4CCOCC4)sc3c2)ccc1=O,–,–,–,–,–,53
CCOc1ccc(-n2ccc(=O)c(C(=O)Nc3ccc(S(=O)(=O)Nc4ncccn4)cc3)n2)cc1,–,–,–,–,–,–
COC(=O)CC1(c2cccc3ccccc23)C(=O)c2ccccc2C1=O,–,–,78,–,–,–
Cc1ccc(S(=O)(=O)CC(c2ccccc2)N2CCCCC2)cc1 (stereo unspecified),–,–,–,–,–,–
COc1ccc2c3c(cccc13)C(=O)CC2,–,–,–,63,–,–
CCOc1ccc(/C=C2\SC(=O)N(CCNC(=O)C3COc4ccccc4O3)C2=O)cc1OC (stereo unspecified),–,–,–,–,–,51
Cc1cc(C)n(CC(=O)Nc2cccc(C(F)(F)F)c2)n1,–,–,–,–,–,–
CNC(=O)C1(C)CCN1C(=O)Cc1ccc(C(C)C)cc1 (stereo unspecified),–,·,–,–,·,–
c1ccc2c(c1)oc1c(-c3ccc4nccn4c3)cccc12,–,·,–,–,·,–
O=C(/C=C1\NC2(CCCC2)Cc2ccccc21)C(=O)N/N=C/c1ccccc1O,91,–,–,–,44,–
Cc1ccccc1Cn1ccc(-c2ccc3c(c2)OCO3)n1,–,–,–,–,–,–
Clc1ccc2c(NCc3ccccc3)ccnc2c1,90,–,–,–,–,–
Cc1ccc(C(=O)Nc2cnc3ccccc3c2)cc1,86,84,84,105,79,87
COc1cccc(OCc2cc(C(=O)N(C)C3CCCCC3)no2)c1,–,·,–,–,–,–
CC(C)/C=N/Nc1nc(-c2ccc(Br)cc2)cs1,–,–,–,–,–,–
COc1ccc(S(=O)(=O)N2CCCC(C(=O)NCC3CCCO3)C2)cc1C (stereo unspecified),–,–,–,92.8,–,–
CCOP(=O)(OCC)c1ccc2ccc3ccccc3c(=O)c2c1,–,–,–,–,–,–
CCCCCOC(=O)C1=C(C)NC(=O)NC1c1ccc(OC)cc1 (stereo unspecified),–,–,–,69.9,–,–
CC(C)(C)n1[nH]c2c3c(ccc2c1=O)C(=O)c1ccccc1C3=O,–,?,–,64,–,–
CC(=O)Nc1ccc(C2=CC(=O)C[C@H](c3ccc(Cl)cc3)C2)cc1,–,–,–,–,–,–
SMILES,Shn3 inh set2,TRPM1 prom inh,HIF-2a block,TWEAK-Fn14 inh,EBV LMP1 NFkB,TROY NFkB inh
O=C(Nc1ncccc1O)c1cc2ccccc2o1,–,–,–,–,42,–
Cc1ccc(S(=O)(=O)Nc2ccccn2)c(C)c1,–,·,–,–,–,–
Cc1ccc(S(=O)(=O)N2CCOCC2)cc1NC(=O)CSc1nnnn1C1CC1,–,·,–,–,–,–
C=CCN(CC=C)Cc1cc(=O)oc2cc(C)c(Cl)cc12,–,·,–,–,·,–
O=C(CCCO)NC1Cc2ccccc2C1,–,–,–,60,–,–
Nc1nc(=S)c2ncn([C@@H]3O[C@H](CO)[C@@H](O)[C@H]3O)c2[nH]1,–,72,–,–,–,–
O=C(/C=C/c1c[nH]c2ccccc12)c1ccccc1,–,–,–,–,–,–
O=C(NCc1ccccc1)C1CCCN(S(=O)(=O)c2ccc(Br)cc2)C1 (stereo unspecified),–,–,–,–,–,–
Cc1cc(S(=O)(=O)Nc2ccc3cn[nH]c3c2)c(C)cc1Cl,–,–,–,–,–,–
Cc1ccccc1N=C1SC(CC(=O)Nc2ccc3ccccc3c2)C(=O)N1Cc1ccccn1 (stereo unspecified),–,–,–,72,–,–
CCc1ccccc1N(CC(=O)NC1CCCCC1)C(=O)CCCC(=O)Nc1ccccn1,–,–,–,79.7,–,–
COc1ccc(CC(=O)Nc2nnc(C(C)C)s2)cc1OC,–,–,–,–,–,–
COc1ccc(-c2ncncc2-c2csc(C)n2)c(O)c1OC,–,–,–,–,–,–
O=[N+]([O-])c1cccnc1N1CCC(c2cc(-c3ccc(Cl)cc3Cl)n[nH]2)CC1,–,–,–,–,–,–
O=C(O)C1C2C=CC(C2)C1C(=O)NCc1ccc(Cl)cc1Cl (stereo unspecified),–,–,–,–,–,–
CC1(C(=O)Nc2ccc3c(c2)OCCO3)CCN1C(=O)C1(c2ccc(Cl)cc2)CC1 (stereo unspecified),–,·,–,59.0,·,–
COC(=O)c1cccc(NC(=O)c2cc3ccccc3o2)c1,–,–,–,102,–,69
Cc1nccn1CC(=O)N/N=C/c1cccs1,–,–,–,74,–,–
Cc1cc(C(=O)C(C)OC(=O)c2cnccn2)c(C)n1-c1ccccc1 (stereo unspecified),–,–,–,–,–,–
COc1cc(/C=C2/SC(=S)N(Cc3ccccc3)C2=O)ccc1OCC(=O)O,–,–,–,–,46.9,–
Cc1[nH]n(-c2ccccc2)c(=O)c1C(C[N+](=O)[O-])c1ccc(Br)cc1 (stereo unspecified),–,83,–,–,–,–
CC(=O)c1ccc(N2CCC(c3cc(-c4ccc(Cl)cc4Cl)n[nH]3)CC2)c([N+](=O)[O-])c1,–,–,–,88.2,–,–
COc1ccc(CNC(=O)Nc2nnc([C@@H]3C[C@H](O)[C@@H](CO)O3)s2)cc1,–,·,–,63.5,·,–
CCOC(=O)N1CCN(C(=O)C2CC(=O)N(c3ccc(C)cc3)C2)CC1 (stereo unspecified),–,–,–,–,–,–
Cc1ccc([C@H]2C[C@@H](O)[C@H](n3cc(C4CC4)nn3)CN2CC2CCCCC2)cc1,–,·,–,–,–,–
